RAD54 branch: inhibitors of human RAD54 branch migration, primary screen, biochemical, fluorescence, single point | DNA repair and recombination protein RAD54-like (Homo sapiens), Q92698 | actives 0.14% (n = 360,000) | inhibition, % at 10.4 µM | RAD54 Holliday junction branch migration, FAM/BHQ fluorescence | AID 602329, 2012;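 active = mean normalized replicate activity at least 40 and at least half of replicates scoring 40 or more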;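 also: inhibitors cause a drop in the FAM fluorescence signal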
EWS-Fli block: EWS/Fli-driven NR0B1 reporter inhibitors, primary screen, A673 cells, NR0B1 luciferase, luminescence, MLPCN library | viability-normalised | inhibition, % at 12.6 µM | actives 0.67% (n = 350,000);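 active = mean inhibition of at least 50% after viability correction, with every replicate also passing that limit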;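 also: firefly luciferase signal divided by Alamar Blue viability fluorescence both relative to DMSO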
LGR2 inh: inhibitors of bursicon-induced LGR2 CRE-luciferase signal, primary screen, cell-based, HEK293, CRE-luciferase reporter, bursicon stimulation; Drosophila bursicon receptor LGR2 (rickets); bursicon-stimulated, 4 h; actives 0.35% (n = 380,000); inhibition, % at 9.99 µM;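 active = drop in luminescence signal, shown as inhibition above about 50% in the replicate tests, limit read from the data, passing the limit was not always enough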;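 also: agonist challenge used bursicon conditioned medium at about half maximal strength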
CFTR F508del cor: F508del CFTR correction, initial screen, CFBE line, single point | actives 0.36% (n = 350,000) | activity (quench increase), % at 7.58 µM | CFBE cells, YFP halide quenching; stimulated with forskolin plus potentiator P3; % fluorescence drop versus neutral controls;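 active = mean added fluorescence quench of at least 8% versus neutral control, with both replicates also reaching 8%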;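 also: cells transiently co-express mutant CFTR-F508del with the halide-sensitive YFP; corrector assay measuring rescue of mutant channel to the surface after 24 h compound exposure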
INS-1E GSIS act: GLuc luminescence reporter in INS-1E cells, primary screen for activators of glucose-dependent secretion of insulin; actives 0.61% (n = 370,000); INS-1E GLuc reporter insulin secretion, 2-3 h; activation, % at 16.6 µM;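 active = lowest replicate activation of at least 40%, so every replicate reaches that level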
RAD52 anneal inh: RAD52 DNA annealing inhibitors, primary screen, biochemical, FRET, single point, set 2 | inhibition, % at 18.7 µM | AID 651710, 2012 | actives 0.46% (n = 360,000) | recombinant RAD52 DNA annealing, FRET fluorescence;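 active = every replicate showing at least 50% inhibition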
Numbers stand for hits; - = inactive; ? = inconclusive; . = no result shown. Most compounds without a hit are left out; they make up all but 1.8% or so of the library.

SMILES	RAD54 branch	EWS-Fli block	LGR2 inh	CFTR F508del cor	INS-1E GSIS act	RAD52 anneal inh
COCCn1c(C)cc(C(=O)COC(=O)C23CC4CC(CC(O)(C4)C2)C3)c1C	-	.	.	.	.	.
COc1ccc2[nH]c3c(N4CCc5ccccc5C4)ncnc3c2c1	-	-	79	?	-	-
COc1ccc(CNCC(=O)Nc2ccccc2-n2cccc2)cc1	.	-	-	10.5	-	-
O=C1c2ccccc2-c2onc3ccc(N4CCCC4)c1c23	.	-	-	-	-	-
N#C/C(=C(/O)c1ccc(Br)s1)c1nc2ccccc2[nH]1	-	-	-	10.0	-	-
C[C@H](CO)N1C[C@H](C)[C@H](CN(C)C(=O)CN(C)C)Oc2cc(C#Cc3ccc(F)cc3)ccc2S1(=O)=O	-	58.2	-	-	-	60.5
O=C(NCCc1ccccc1)c1ccccc1Cl	-	-	58.2	-	-	-
O=C(OCc1ccccc1F)c1cc([N+](=O)[O-])ccc1N1CCOCC1	-	-	-	-	-	-
COCCCNc1ccc([N+](=O)[O-])cc1C(=O)Nc1cccc(C)n1	.	-	-	-	45.5	-
COc1ccc(Nc2nc3cc(-c4sccc4C)sc3c(=O)n2C)cc1OC	-	-	-	9.6	-	-
O=C(Nc1nc2ccccc2s1)c1ccc2sc([C@H]3C[C@H](O)[C@@H](CO)O3)nc2c1	-	-	98.4	-	-	-
Cc1cnc(NC(=O)CCNC(=O)c2ccccc2Cl)s1	-	-	-	-	-	-
O=C(Nc1nccs1)C12CC3CC(C1)CC(C(=O)Nc1nccs1)(C3)C2	-	.	.	.	.	.
Cc1ccc2nc(CSc3nc(C)ccc3C#N)[nH]c2c1	-	-	76.2	-	-	-
O=C(Nc1ncn[nH]1)c1ccc(Cl)c(Cl)c1	-	-	-	-	44	-
Cc1ccc(NC(=O)CC2S/C(=N/N=C/c3c[nH]c4ccccc34)NC2=O)cc1 (centres undefined)	-	.	-	.	59.9	.
CCCc1c(C)c2ccc(OCC(C)=O)cc2oc1=O	-	.	-	.	51.5	.
CCCc1cc(NCCN(C)C)n2c(nc3ccccc32)c1C#N	-	-	-	-	-	-
c1ccc(Cn2ncc3c(N4CCN(c5ccccc5)CC4)ncnc32)cc1	-	-	66	-	-	-
Cc1ccc(-n2cc(-c3ccccc3)c3c(N4CCOCC4)ncnc32)cc1	.	-	-	8.2	-	-
COc1ccc(NC(=O)C2CC(=O)n3ncnc3N2)cc1 (centres undefined)	-	.	-	.	-	.
C[C@@H]1CN([C@@H](C)CO)C(=O)c2cc(NC(=O)Nc3cccc4ccccc34)ccc2O[C@@H](C)CCCCO[C@H]1CN(C)Cc1ccc2c(c1)OCO2	-	77	-	-	-	.
CCCCCCCCn1c2c(c(=N)c3ccccc31)CCC2	.	-	?	-	-	-
COc1ccc(CN(C)C[C@@H]2OCCCC[C@@H](C)Oc3ccc(NC(=O)Nc4ccc(C(F)(F)F)cc4)cc3C(=O)N([C@H](C)CO)C[C@@H]2C)cc1	-	-	.	-	-	-
CCn1c(SCC(=O)N/N=C/c2ccc(O)c(OC)c2)nc2ccccc21	.	-	-	8.3	-	-

Source: PubChem
